Inconclusive results are not listed. A call without a number means that no potency is given here. Values without a mark were called inactive. The source made the active and inactive calls. Unless noted, the call rests on the fitted dose curve; in most records, active means well fitted curve in the direction sought with a large enough effect in the repeat runs; inconclusive means weak or mixed curves; inactive means no such curve, though single readings can be large; an effect the other way counts as inactive or inconclusive.
Columns and labels:
[1] = qHTS assay to identify small molecule antagonists of the retinoid acid receptor (RAR) signaling pathway - cell viability counter screen (AID 1159551); conditions: C3RL4 cells viability, ATP luminescence (CellTiter-Glo), 6 h; series mostly up to 92.4 µM; further: nearly all actives have a fitted effect of over 35% in size
Outline: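 ATP-based viability, C3RL4 cells, 6 h at 37 C with 1 uM final retinol co-added after compound; luminescence read 30 min post CellTiter-Glo, RT.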

[2] = qHTS assay to identify small molecule antagonists of the retinoic acid receptor (RAR) signaling pathway (AID 1159552; further: nearly all actives have a fitted effect of over 50% in size; further: potency means the concentration at half of the fitted maximal effect); conditions: C3RL4 RARE luciferase reporter, retinol-stimulated, 6 h; series mostly up to 92.4 µM
Outline: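 C3RL4 RARE-luc cells, overnight plating; retinol 1 uM final added right after compound; 6 hr 37 C; luciferase read at 30 min RT.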

[3] = qHTS assay to identify small molecule agonists of the retinoic acid receptor (RAR) signaling pathway (AID 1159553); conditions: C3RL4 RARE luciferase reporter, agonist, 6 h; series mostly up to 73.3 µM
Outline: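 Quantitative high-throughput format: the Tox21 10K library was tested on C3RL4 RARE-luciferase cells for 6 hr at 37 C and 5% CO2, with luminescence measured after a 30 min room-temperature reagent step.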

[4] = qHTS assay to identify small molecule antagonists of the estrogen related receptor (ERR) signaling pathway from Tox21 library - cell viability counter screen (AID 1224834); conditions: ERR reporter cells viability, CellTiter-Fluor, 17.5 h; series mostly up to 92.4 µM; further: nearly all actives have a fitted effect of over 30% in size; further: potency means the concentration at half of the fitted maximal effect
Outline: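 Compounds in DMSO were pinned onto ERR cells that had been incubated for 6 h, and the plates were held at 37 C for 17.5 h. CellTiter-Fluor reagent was then added and fluorescence was measured after 30 min.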

[5] = qHTS assay to identify small molecule antagonists of the estrogen related receptor (ERR) signaling pathway - cell viability counter screen (AID 1224818); conditions: ERR reporter cell line viability counter screen; series mostly up to 46.1 µM;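 further: viability measured after 17.5 h of compound exposure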
Outline: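 Quantitative high-throughput viability counter screen in ERR cells. Compounds (DMSO) incubated 17.5 h at 37 C; read-out was CellTiter-Fluor fluorescence.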

[6] = qHTS assay to identify small molecule antagonists of the estrogen related receptor signaling pathway with the pleiotropic PPARgamma coactivator (PGC) cell viability counter screen (AID 1224822); conditions: ERR/PGC reporter cell line viability counter screen; series mostly up to 46.1 µM
Outline: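 Cytotoxicity in the PGC/ERR cell line is assessed with CellTiter-Fluor, read as fluorescence intensity 30 min after reagent addition, following 17.5 h compound treatment at 37 C.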

[7] = qHTS assay to identify small molecule antagonists of the estrogen related receptor (ERR) signaling pathway (AID 1224819;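 further: luminescence from an ERR-driven luciferase reporter measured with One-Glo reagent; nearly all actives have a fitted effect of over 50% in size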); conditions: ERR reporter cell line, luciferase inhibition; series mostly up to 46.1 µM
Outline: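 ERR reporter cell line (NTP) plated at 2,000 cells/well, settled 6 h at 37C/5% CO2, then exposed to LOPAC compounds for 18 h at 37C. One-Glo luciferase luminescence read after 30 min at room temperature.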

[8] = qHTS assay to identify small molecule agonists of the estrogen related receptor (ERR) signaling pathway (AID 1224820); conditions: ERR reporter cell line, luciferase agonist mode; series mostly up to 46.1 µM
Outline: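 Following a 6 h settling period, 2,000 ERR cells per well receive DMSO-dissolved compounds by pin tool and incubate 18 h at 37 C; agonist activity is scored from One-Glo luminescence read 30 min post-addition.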

[9] = tested on: estrogen-related receptor alpha (ERRalpha) with PGC-1alpha coactivator, human; experiment: qHTS assay to identify small molecule antagonists of the estrogen related receptor signaling pathway with the pleiotropic PPARgamma coactivator (PGC) (AID 1224821; calls by dose curve;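 further: lower luminescence signal means antagonism of PGC/ERR signalling; nearly all actives have a fitted effect of over 50% in size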); conditions: ERR/PGC reporter cell line, luciferase, antagonist mode; series mostly up to 46.1 µM
Outline: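 Screening used NTP's PGC/ERR cells, dosed via pin tool with compound in DMSO alongside positive and negative controls. After 18 h at 37 C, One-Glo reagent sat 30 min at room temperature before luminescence detection.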

[10] = qHTS assay to identify small molecule agonists of the estrogen related receptor signaling pathway with the pleiotropic PPARgamma coactivator (PGC) (AID 1224823); conditions: ERR/PGC reporter cell line, luciferase agonist mode; series mostly up to 46.1 µM
Outline: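 In this quantitative high-throughput screen, an 18 h, 37 C treatment of PGC/ERR cells with compounds in DMSO preceded a One-Glo luminescence read taken after 30 min at room temperature.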

With CCCCCCCC/C=C\CCCCCCCC(=O)OCC as the compound, how does the Potency [1] read?
The Potency was “inactive”.

And the Potency [2]?
The Potency was “inactive”.

What about the Potency [3] of the same compound?
The Potency was “inactive”.

What about the Potency [4] of the same compound?
The Potency was “inactive”.

Which results are given for CN(C)CCN(Cc1ccc(Cl)cc1)c1ccccn1?
Potency [1]: inactive; Potency [2]: inactive; Potency [3]: inactive; Potency [4]: inactive

With CC(COCCO)OCCO (configuration not stated) as the compound, how does the Potency [1] read?
The Potency was “inactive”.

What about the Potency [2] of the same compound?
Its Potency is “inactive”.

And the Potency [3]?
Its Potency is “inactive”.

What about the Potency [4] of the same compound?
Its Potency is “inactive”.

Which results are given for CCCCCCCCCCO[C@@H]1O[C@H](CO)[C@@H](O)[C@H](O)[C@H]1O?
Potency [1]: inactive; Potency [2]: inactive; Potency [3]: inactive; Potency [4]: inactive

Which results are given for C[Si](C)(CCCN)O[Si](C)(C)CCCN?
Potency [1]: inactive; Potency [2]: inactive; Potency [3]: inactive; Potency [4]: inactive

Which results are given for Nc1ccccc1S(=O)(=O)c1ccccc1?
Potency [1]: inactive; Potency [2]: inactive; Potency [3]: inactive; Potency [4]: inactive

For O=C1c2ccccc2S(=O)(=O)N1CCCCN1CCN(c2ncccn2)CC1, which Potency [1] is on record?
The Potency was “inactive”.

And the Potency [2]?
Its Potency is “inactive”.

What about the Potency [3] of the same compound?
The Potency was “inactive”.

And the Potency [4]?
Its Potency is “inactive”.

For Cc1cccc(C)c1OCC(=O)N[C@@H](Cc1ccccc1)[C@@H](O)C[C@H](Cc1ccccc1)NC(=O)[C@H](C(C)C)N1CCCNC1=O, which Potency [1] is on record?
Its Potency is “inactive”.

And the Potency [2]?
Its Potency is “inactive”.

What about the Potency [3] of the same compound?
Its Potency is “inactive”.

And the Potency [4]?
Its Potency is 21.1 µM (active).

With COC(C)OC as the compound, how does the Potency [1] read?
Its Potency is “inactive”.

And the Potency [2]?
The Potency was “inactive”.

What about the Potency [3] of the same compound?
The Potency was “inactive”.

What about the Potency [4] of the same compound?
Its Potency is “inactive”.

Which results are given for CC1CCC(=O)C1=O (configuration not stated)?
Potency [1]: inactive; Potency [2]: inactive; Potency [3]: inactive; Potency [4]: inactive

What does the source list for O=C(O)CC(=O)C(=O)O?
Potency [1]: inactive; Potency [2]: inactive; Potency [3]: inactive; Potency [4]: inactive

Which results are given for O=C(O)c1nc(Cl)c(Cl)c(Cl)c1Cl?
Potency [1]: inactive; Potency [2]: inactive; Potency [3]: inactive; Potency [4]: inactive

With CC1(c2ccccc2)OC(C(=O)O)=CC1=O (configuration not stated) as the compound, how does the Potency [1] read?
The Potency was “inactive”.

And the Potency [2]?
The Potency was “inactive”.

What about the Potency [3] of the same compound?
Its Potency is “inactive”.

And the Potency [4]?
The Potency was “inactive”.

What does the source list for CN(C)CCN(Cc1ccsc1)c1ccccn1?
Potency [1]: inactive; Potency [2]: inactive; Potency [3]: inactive; Potency [4]: inactive

For O=C(O)C(S)C(S)C(=O)O (configuration not stated), which Potency [1] is on record?
Its Potency is “inactive”.

What about the Potency [2] of the same compound?
Its Potency is “inactive”.

What about the Potency [3] of the same compound?
The Potency was “inactive”.

What about the Potency [4] of the same compound?
Its Potency is “inactive”.

With Cc1oc2c(NC(=O)c3c(Cl)cccc3Cl)cccc2c1C(C)(C)O as the compound, how does the Potency [1] read?
Its Potency is “inactive”.

And the Potency [2]?
The Potency was “inactive”.

And the Potency [3]?
Its Potency is “inactive”.

And the Potency [4]?
The Potency was 43.3 µM (active).

With CCCCCCCCCCCCN1CCCCCC1=O as the compound, how does the Potency [1] read?
The Potency was “inactive”.

And the Potency [2]?
Its Potency is “inactive”.

And the Potency [3]?
The Potency was “inactive”.

What about the Potency [4] of the same compound?
Its Potency is “inactive”.

Which results are given for CCNc1cc(O)ccc1C?
Potency [1]: inactive; Potency [2]: inactive; Potency [3]: inactive; Potency [4]: inactive

For O=C1[C@H]2CCCC[C@H]2C(=O)N1CCCCN1CCN(c2nsc3ccccc23)CC1, which Potency [1] is on record?
The Potency was “inactive”.

What about the Potency [2] of the same compound?
The Potency was “inactive”.

What about the Potency [3] of the same compound?
Its Potency is “inactive”.

And the Potency [4]?
The Potency was 29.8 µM (active).

Which Potency [1] does the source give for CCC(=O)O[C@]1(C(=O)CCl)[C@@H](C)C[C@H]2[C@@H]3CCC4=CC(=O)C=C[C@]4(C)[C@@]3(F)[C@@H](O)C[C@@]21C here?
Its Potency is “inactive”.

What about the Potency [2] of the same compound?
Its Potency is “inactive”.

What about the Potency [3] of the same compound?
The Potency was “inactive”.

And the Potency [4]?
Its Potency is “inactive”.

Which Potency [1] does the source give for CCCCOC(=O)CCCCCCCC(=O)OCCCC here?
The Potency was “inactive”.

And the Potency [2]?
The Potency was “inactive”.

What about the Potency [3] of the same compound?
Its Potency is “inactive”.

What about the Potency [4] of the same compound?
Its Potency is “inactive”.

Which Potency [1] does the source give for C#Cc1cccc(Nc2ncnc3cc(OCCOC)c(OCCOC)cc23)c1 here?
The Potency was “inactive”.

What about the Potency [2] of the same compound?
Its Potency is “inactive”.

What about the Potency [3] of the same compound?
The Potency was “inactive”.

What about the Potency [4] of the same compound?
Its Potency is 8.41 µM (active).

Which Potency [1] does the source give for O=C(O)c1ccccc1Cl here?
Its Potency is “inactive”.

And the Potency [2]?
The Potency was “inactive”.

What about the Potency [3] of the same compound?
Its Potency is “inactive”.

What about the Potency [4] of the same compound?
The Potency was “inactive”.

For OC(C#CCN1CCCC1)(c1ccccc1)c1ccccc1, which Potency [1] is on record?
Its Potency is “inactive”.

And the Potency [2]?
Its Potency is “inactive”.

What about the Potency [3] of the same compound?
The Potency was “inactive”.

What about the Potency [4] of the same compound?
The Potency was “inactive”.

What does the source list for CCCCC?
Potency [1]: inactive; Potency [2]: inactive; Potency [3]: inactive; Potency [4]: inactive

Which Potency [1] does the source give for C[C@@H]1C[C@H]2[C@@H]3CCC4=CC(=O)C=C[C@]4(C)[C@@]3(F)[C@@H](O)C[C@]2(C)[C@@]1(O)C(=O)COC(=O)c1ccncc1 here?
Its Potency is “inactive”.

What about the Potency [2] of the same compound?
Its Potency is “inactive”.

And the Potency [3]?
Its Potency is “inactive”.

And the Potency [4]?
Its Potency is “inactive”.

Which Potency [1] does the source give for C=C(C)C(=O)OCCOCC here?
Its Potency is “inactive”.

And the Potency [2]?
The Potency was “inactive”.

What about the Potency [3] of the same compound?
The Potency was “inactive”.

And the Potency [4]?
The Potency was “inactive”.

For COc1cc2c(cc1OC)C(C(C(=O)N(CCc1ccc(OC)c(OC)c1OC)CCc1ccc(OC)c(OC)c1OC)c1ccccc1)=NCC2 (configuration not stated), which Potency [1] is on record?
The Potency was “inactive”.

What about the Potency [2] of the same compound?
Its Potency is “inactive”.

What about the Potency [4] of the same compound?
The Potency was 23.7 µM (active).

Which Potency [1] does the source give for COc1ccc2cccc(CCNC(C)=O)c2c1 here?
The Potency was “inactive”.

And the Potency [2]?
Its Potency is “inactive”.

And the Potency [4]?
Its Potency is “inactive”.

What does the source list for C#CCN(C)CCCOc1ccc(Cl)cc1Cl?
Potency [1]: inactive; Potency [2]: inactive; outcome [5]: inactive; outcome [6]: inactive; Potency [4]: inactive

What does the source list for COc1cc(C(=O)OCCCN2CCCN(CCCOC(=O)c3cc(OC)c(OC)c(OC)c3)CC2)cc(OC)c1OC?
Potency [1]: inactive; Potency [2]: 13.3 µM (active); Potency [7]: inactive; outcome [8]: inactive; Potency [9]: inactive; outcome [10]: inactive; Potency [4]: 23.7 µM (active)

With Nc1cc(C(=O)O)c(O)c(S(=O)(=O)O)c1 as the compound, how does the Potency [1] read?
Its Potency is “inactive”.

What about the Potency [2] of the same compound?
Its Potency is “inactive”.

And the Potency [4]?
Its Potency is “inactive”.

For O=C1C(O)=C(O)C(=O)C(O)=C1O, which Potency [1] is on record?
The Potency was “inactive”.

And the Potency [2]?
The Potency was “inactive”.

What about the Potency [3] of the same compound?
The Potency was “inactive”.

What about the Potency [4] of the same compound?
Its Potency is “inactive”.

For O=C(OCCc1ccccc1)c1ccccc1, which Potency [1] is on record?
The Potency was “inactive”.

And the Potency [2]?
Its Potency is “inactive”.

And the Potency [4]?
Its Potency is “inactive”.

Which results are given for Cc1ncc(CO)c(C=O)c1O?
Potency [1]: inactive; Potency [2]: inactive; Potency [3]: inactive; Potency [4]: inactive

What does the source list for CCn1cc(C(=O)O)c(=O)c2cnc(N3CCNCC3)nc21?
Potency [1]: inactive; Potency [2]: inactive; Potency [4]: inactive

Which Potency [1] does the source give for C=CC1CC2C=CC1C2 (configuration not stated) here?
Its Potency is “inactive”.

And the Potency [2]?
Its Potency is “inactive”.

What about the Potency [3] of the same compound?
The Potency was “inactive”.

And the Potency [4]?
The Potency was “inactive”.

From PubChem BioAssay (Tox21)
